In the supplement of paper PMC9477273:

Tested on: DRIVER-selected RNA biosensor (aptazyme) pool
Assay: maximum fold change of ribozyme cleavage across biosensor pool versus no-compound control; higher = stronger biosensor response (ligand inhibits cleavage)
Conditions: 10 µM
Method in brief: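 Fold change of cleavage, the ratio of cleaved:uncleaved read fractions versus a no-compound condition corrected with reference sequences, is given as the maximum over all biosensors. It was measured by CleaveSeq on a pool of 1,730 array-resynthesized ribozyme biosensors transcribed by T7 with 9 mM rNTPs for 15–30 min at 37°C in the presence of one compound at 10 µM final, added from a 10x DMSO stock. After reverse transcription at 50°C, cleaved and uncleaved products were PCR-barcoded and counted by Illumina sequencing.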

Compound	maximum fold change
C=CC[n+]1c(/C=C2\C=CC=CN2C)sc2ccccc21	13.8
COc1ccc(C(=O)Cc2cc3cccc(OC)c3oc2=O)cc1	1.82
CCOC(=O)c1c(NC(=O)COc2ccc(Cl)cc2Cl)sc2c1CCC2	3.01
CCCN(CCC)CCCNS(=O)(=O)c1ccc(OCC)c2ncccc12	2.96
CCOC(=O)c1cnc(SC)nc1NC(=O)CSCc1csc2c1CCCC2	3.61
CCN1CCN(C(=O)c2ccc(Cn3c(SCc4ccccc4F)nc4ccncc43)cc2)CC1	2.65
O=C(NCc1ccco1)c1ccccc1Br	2.5
N#C/C(=Cc1c(Oc2ccc(cc2)C)nc2n(c1=O)cccc2)/C(=O)OC	5.19
Cc1cccc(CNCc2c(C(=O)O)c(C)n(Cc3c(F)cccc3Cl)c2C)c1	1.89
COc1ccc(-c2cn3c(C)c(C(=O)NCCCOC(C)C)sc3n2)cc1	2.79
Cc1ccc(NC(=O)c2cc3c(=O)oc4ccccc4c3s2)nc1	6.76
COc1ccc(S(=O)Cc2ccc(C(=O)NC3CC3)o2)cc1 (stereo unspecified)	2.4
NC(=O)c1nc2n(c1N)CCCCC2	2.43
O=C(c1ccccc1O)N1CCOCC1	1.99
CCNC(=S)N1CCN=C1Nc1nc(C)cc(C)n1	2.17
CCCCC(C(=O)N1CCCCC1)N1C(=O)c2ccccc2C1=O (stereo unspecified)	1.93

Compound	maximum fold change
Cc1c(C(=O)Nc2ccncc2)sc2nc(-c3ccccc3)cn12	3.12
COc1ccccc1/C=C1N=C(c2ccc(Cl)c(Cl)c2)OC1=O	3.36
Cc1cc(C)cc(-n2c(C)cc(/C=C3\C(=N)N4N=C(N5CCOCC5)SC4=NC3=O)c2C)c1	4.19
CCOC(=O)/C(=CC=CN1CCOCC1)/C(=O)C	1.94
CCOc1cc(C2c3c(-c4ccccc4O)n[nH]c3C(=O)N2CCO)ccc1OCc1ccccc1 (stereo unspecified)	3.55
COCCN1C(=O)c2ccccc2C(C(=O)N2CCC(C)CC2)C1c1cn(C)c2ccccc12 (stereo unspecified)	4.72
CC(=O)c1c(C)[nH]c2ccccc2c1=O	2.03
C=Cc1ccc(Cn2c(C)c(CNCCc3ccccc3)c(C(=O)O)c2C)cc1	2.07
Cc1ccc2[nH]c(=O)c3cc(C(=O)NCCCN(C)Cc4ccccc4)sc3c2c1	7.38
COc1cccc(-c2nc3sc4c(c3c(=O)n2CC(=O)NC2CCCCC2)CCCC4)c1	1.74
COc1ccc2nc3oc(C(=O)NCCCN4CCC(Cc5ccccc5)CC4)cc3cc2c1	5.98
Cc1c[n+]([O-])n(-c2ccc(C(=O)O)cc2)n1	2.15
c1ccc2nc3c(nc2c1)c1ccccc1n3CN1CCCCC1	10.9
CN(CCCNC(=O)c1ccc(CS(=O)(=O)Cc2cccc(Cl)c2)o1)C1CCCCC1	1.94
C=Cc1ccc(Cn2c(C)c(CNCc3ccc(CC)cc3)c(C(=O)O)c2C)cc1	3.37
